From PubChem BioAssay
Shown are actives, neighbours in structure and some others; about 4.1% of the full set was active somewhere.
RecA intein inh = Mtb RecA intein splicing inhibition; P9WHJ3; cell-free RecA intein splicing, fluorescence; inhibition, % (concentration not given with the values); 290,000 tested, 0.75% active; in the data active = inhibition above about 30%
FBA Mtb inh = Mtb fructose-bisphosphate aldolase inhibition | P9WQA3 | purified M. tuberculosis FBA, fluorescence read-out | inhibition, % at 1 µM | 360,000 tested, 2.3% active | AID 588726
Target sequence (P9WQA3 whole entry, looked up): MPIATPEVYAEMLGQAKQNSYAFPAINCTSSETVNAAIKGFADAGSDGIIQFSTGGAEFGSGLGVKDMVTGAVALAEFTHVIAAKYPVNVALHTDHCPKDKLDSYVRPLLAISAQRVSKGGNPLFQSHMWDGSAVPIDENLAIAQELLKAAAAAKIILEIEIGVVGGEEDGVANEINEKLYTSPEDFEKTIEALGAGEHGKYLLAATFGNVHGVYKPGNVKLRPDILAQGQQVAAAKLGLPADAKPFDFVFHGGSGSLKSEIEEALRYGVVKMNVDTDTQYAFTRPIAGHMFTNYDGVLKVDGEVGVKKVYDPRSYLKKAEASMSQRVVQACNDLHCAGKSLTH
BH1578 lux ind = inducers of Vibrio cholerae quorum light production without autoinducers. 350,000 tested, 0.16% active. V. cholerae BH1578 lux reporter, luminescence, 6 h. activation, % at 18.7 µM; in the data active = activation mostly above about 9.7%, no sharp cut-off
Rv3671c inh = inhibits the M. tuberculosis serine protease Rv3671c. inhibition, % at 5.96 µM. P9WHR9. 320,000 tested, 0.048% active; in the data active = inhibition above about 38%;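 note: extracellular domain of Rv3671c used as enzyme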
Mtb UGM inh = blocks M. tuberculosis UGM enzyme; P9WIQ1; purified UGM, fluorescence polarization probe displacement; inhibition, % at 10 µM; 320,000 tested, 0.06% active; AID 504406; in the data active = inhibition above about 10%, passing the limit was not always enough
GDH-TPI counter-1 = GDH-TPI coupled enzyme inhibition counter-screen; 360,000 tested, 1.2% active; inhibition, % at 4.8 µM; GDH-TPI coupled enzyme counterscreen, NADH absorbance; AID 588335; in the data active = inhibition above about 30%
Mtb FBA confirm = confirmation of M. tuberculosis fructose-bisphosphate aldolase inhibitors. purified M. tuberculosis FBA, fluorescence read-out. AID 651616. shares compounds with FBA Mtb inh. 5,600 tested, 78% active. inhibition, % at 1 µM
GDH-TPI counter-2 = counter-screen for M. tuberculosis FBA inhibitors: GDH-TPI coupled enzyme inhibition | shares compounds with FBA Mtb inh | 5,600 tested, 81% active | GDH-TPI coupled enzyme counterscreen, fluorescence | inhibition, % at 1 µM; in the data active = inhibition above about 10%
GDH-TPI dose = GDH-TPI dose response counter-screen for Mtb FBA; 170 tested, 79% active; GDH-TPI coupled enzyme assay, fluorescence, artifact counterscreen; AID 652145; shares compounds with FBA Mtb inh; IC50, µM; call rule not given here
Numbers stand for hits; - = inactive; . = not tested or not shown; + = active, no number. Cut-off read from the data, not from the text of the source, unless noted: active = inhibition above about 27%; inactive = the rest.

SMILES	RecA intein inh	FBA Mtb inh	BH1578 lux ind	Rv3671c inh	Mtb UGM inh	GDH-TPI counter-1	Mtb FBA confirm	GDH-TPI counter-2	others
Nc1c(C(=O)NCCN2CCOCC2)c2nc3ccccc3nc2n1Cc1ccccc1	-	90.7	-	-	-	-	-	-
CC(=O)OC1CCC2(C)C(COc3ccc4ccc(=O)oc4c3)C(C)(O)CCC2C1(C)C (stereo unspecified)	-	79	-	-	-	-	42	38
COc1ccc2cc(C#N)c(NC(C)C)nc2c1	-	55	-	-	-	-	-	-
CCN(CC)C(=O)[C@H]1C[C@H](CC(=O)NC/C=C(\C)CCC=C(C)C)C(=O)N2CCc3c([nH]c4cc(CCC(=O)N(C)C)ccc34)[C@]12C	.	-	-	.	.	-	.	.
COc1ccc(NC(=O)CN(C)C(=O)c2ccccc2OC)cc1	-	-	-	.	-	-	.	.
O=c1cc(CCl)[nH]c2nc3ccccc3n12	-	47	-	-	-	-	169	112
O=S(=O)(Nc1ccc2oc(-c3ccccc3)nc2c1)c1ccccc1	-	50	-	-	-	-	141	112
CCC1(CC)Cc2ccccc2-c2nc(NCCCO)[nH]c(=O)c21	-	59	-	-	-	-	+	+
CCN(c1ccccc1)S(=O)(=O)c1cccc(C(=O)NCc2ccccn2)c1	-	-	-	-	-	-	.	.
C=C(C)COc1ccc2c(C)c(CC(=O)OC)c(=O)oc2c1C	.	89	-	-	-	-	76	62
COc1ccccc1Oc1c(C)oc2cc(OC(=O)N(C)C)ccc2c1=O	-	-	-	-	-	-	.	.
Cc1ccccc1N=C1NC(=O)CS1	-	-	.	-	-	-	.	.
CCn1cc(/C=c2/sc3n(c2=O)C2c4ccccc4OC(C)(N=3)C2C(=O)OC)c(C)n1 (stereo unspecified)	-	-	-	-	-	-	.	.
COc1ccc(OC)c(C(=O)N(C[C@H]2CC[C@@H]([C@@H]3CC[C@H](CO)O3)O2)C(C(=O)NC(C)(C)C)c2ccc(-c3ccccc3)cc2)c1 (stereo partly specified)	.	-	-	.	.	-	.	.
CSc1nc(NCc2ccccc2)c2c3c(sc2n1)CN(C)CC3	-	72.3	-	-	-	-	140.4	84.3
CC1CCC(NC(=O)COC(=O)c2cccnc2Cl)CC1 (stereo unspecified)	.	-	-	-	.	-	.	.
Cc1cccc(NC(=O)CN2C(=O)N/C(=C\c3ccc(-c4cccc(C(=O)O)c4)o3)C2=O)c1	-	34	-	-	-	-	189	143
CC1CCCN(S(=O)(=O)c2ccc3c(c2)c(=O)nc2ccc(Cl)cn23)C1 (stereo unspecified)	-	-	-	-	-	-	.	.
CCCN(C(=O)c1cccc(-n2cccc2)c1)c1c(N)n(Cc2ccccc2)c(=O)[nH]c1=O	-	-	-	-	-	-	.	.
COC(=O)C(NC(=O)CCc1c(C)nc2c(c(C)nn2-c2ccccc2)c1C)C(C)C (stereo unspecified)	-	43.3	-	.	-	-	57.5	47.9
O=C(Nc1ccc(C(=O)O)cc1)/C(=C\c1ccco1)NC(=O)c1ccc(Br)o1	-	-	-	-	-	-	.	.
CC(C)CC(C(=O)Oc1ccc2c3c(c(=O)oc2c1)CCC3)N1C(=O)c2ccccc2C1=O (stereo unspecified)	-	31	-	.	.	-	-	-	GDH-TPI dose=5.6
COc1ccc(OC)c2c1CCC2=O	-	30.3	-	-	-	-	70.8	51.1
CCCCCNc1nc2sc3c(c2c(=O)n1-c1cccc(Cl)c1)CCN(C)C3	-	52.1	-	-	-	-	109.1	88.8
O=C(NC(=S)Nc1ccc(CN2CCOCC2)cc1)c1ccc([N+](=O)[O-])cc1	-	33	-	-	-	-	-	-
SMILES	RecA intein inh	FBA Mtb inh	BH1578 lux ind	Rv3671c inh	Mtb UGM inh	GDH-TPI counter-1	Mtb FBA confirm	GDH-TPI counter-2	others
O=C(Nc1ccccc1Cl)NC1CCCCCCC1	-	-	-	.	-	-	.	.
COC(=O)c1sc2nc(C)cc(C)c2c1N	-	37.5	-	-	-	-	-	-
COc1ccc2cc(C(=O)C3CCCN(C(=O)c4cnn(C(C)C)c4)C3)ccc2c1 (stereo unspecified)	-	105	-	-	-	-	50	39
Cc1nc2c(c(C)nn2-c2ccccc2)c(C)c1CCC(=O)NCCCOC(C)C	-	40.6	-	-	-	-	40.2	36.1
CC1(C(=O)Nc2ccc(Cl)c(Cl)c2)CCN1C(=O)CC1CCCC1 (stereo unspecified)	.	-	-	.	.	-	.	.
CC(C)n1c(=O)c2ccccc2n1C(=O)c1ccccc1	.	-	.	.	.	.	.	.
Cc1cc(C)c(N)c(C(=O)O)c1	-	47.6	-	-	-	-	+	+
COc1ccc(C2CC(c3ccccc3OC(C)=O)=NN2C(C)=O)cc1 (stereo unspecified)	-	50	-	-	-	-	109	75
C=CCn1c(SCC(=O)Nc2ccc(-c3nc4ccc(C)cc4s3)cc2)nnc1-c1ccccc1	-	41	-	-	-	-	+	+
COc1ccc(/C=C2\Oc3ccccc3C2=O)cc1	.	84	-	-	-	-	-	-	GDH-TPI dose=1.6
CN(Cc1ccccc1)C(=O)c1cccc(NC(=O)Cc2ccc(NC(=O)C3CCCN(C(=O)C4CCCC4)C3)cc2)c1 (stereo unspecified)	.	-	-	.	.	-	.	.
Cn1c(-c2cccc(F)c2)nc2c1c(=O)[nH]c(=O)n2Cc1ccccc1	-	28	-	-	-	-	-	-
Cc1cc(OCC(=O)NCCCn2ccnc2)c2c(C)c(C)c(=O)oc2c1	-	75.5	-	-	-	-	37.6	29.2
O=C(NCCCN1CCOCC1)c1ccc(CNS(=O)(=O)c2ccc(F)cc2)cc1	-	-	-	-	-	-	.	.
Cc1cc(C)nc(SCC(=O)OCC(=O)N(C)c2c(N)n(Cc3ccccc3)c(=O)[nH]c2=O)n1	-	-	-	-	-	-	.	.
COc1ccc(CCCNC(=O)C2CCC(=O)N(CCc3cccc(F)c3)C2)cc1 (stereo unspecified)	-	-	-	-	-	-	.	.
Cc1noc(/C=C/N(C)C)c1S(=O)(=O)N1CCCC(C(=O)Nc2ccc3c(c2)OCO3)C1 (stereo unspecified)	.	-	-	-	-	-	.	.
O=C1CC(O)(C(F)(F)F)Oc2c1ccc1ccccc21 (stereo unspecified)	-	-	-	-	-	-	.	.
Cc1cc2nc(-c3cccnc3SCC(=O)NC(C)C)[nH]c2cc1C	-	-	-	-	-	-	.	.
CCn1cc(/C=C(\NC(=O)c2cc(OC)c(OC)c(OC)c2)C(=O)NCCCN2CCOCC2)c2ccccc21	-	-	-	-	-	-	.	.
CCOC(=O)CC1=NN(c2ccccc2)C(=O)/C1=C\c1ccc(N(C)C)cc1	-	-	-	-	-	-	.	.
[O-][n+]1c2ccccc2cc2ccccc21	-	73.2	-	-	-	-	+	+
CCC(=O)N/N=C/c1ccc(-c2ccc([N+](=O)[O-])cc2)o1	-	-	-	-	-	-	.	.
